The record followed here is the supplement of paper PMC13380429.

In assay [1] the test system is Vero E6 infected with SARS-CoV-2. As to the kind of experiment: morphology score (similarity to uninfected cells); higher = more like uninfected cells. The settings on record: 24 h.
The test system is the same in assay [2]. As to the kind of experiment: SARS-CoV-2 infection rate relative to infected DMSO; higher = more infection, active = 60 or less. The following applies: 24 h.

In the case of `O=[N+]([O-])c1ccc2c(c1)S(=O)(=O)C=C2` [stattic] (0.833333 µM), the morphology score in assay [1] turned out to be 0.148. Also, the SARS-CoV-2 infection rate in assay [2] is 100% (inactive).

In turn, `CN1CCN(c2c(F)cc3c(=O)c(C(=O)O)cn(CCF)c3c2F)CC1` [fleroxacin] (10 µM) yielded a morphology score in assay [1] of -0.043. Also, in assay [2], the SARS-CoV-2 infection rate was 115% (inactive).

In assay [1], `NC1CCN(c2c(F)cc3c(=O)c(C(=O)O)cn(C4CC4)c3c2Cl)C1` (centres undefined) [clinafloxacin] (10 µM) registered a morphology score of 0.187. Moreover, the SARS-CoV-2 infection rate in assay [2] was 112% (inactive).

Molecule `CC(C)(C)c1ccc2cc(C#N)c(C#N)cc2c1` (10 µM) gave a morphology score in assay [1] of 0.103. The SARS-CoV-2 infection rate in assay [2] was 105% (inactive).

The molecule `Cc1ccc(-n2nc(C(C)(C)C)cc2NC(=O)NCc2cc(F)ccc2Oc2ccc3c(cnn3CCO)c2)cc1` [pexmetinib] (0.833333 µM) had a morphology score in assay [1] of 0.226. The SARS-CoV-2 infection rate in assay [2] is 105% (inactive).

In the case of `CC(C)(C)CC(C)(C)c1ccc(OCCOCC[N+](C)(C)Cc2ccccc2)cc1` [benzethonium] (10 µM), the morphology score in assay [1] is -0.104. For the same molecule, the SARS-CoV-2 infection rate in assay [2] is 108% (inactive).

In assay [1], `O=C(O)c1ccccc1S` [o-mercapto-benzoic-acid] (10 µM) returned a morphology score of 0.201. The SARS-CoV-2 infection rate in assay [2] was 101% (inactive).

On to `NC(=O)NCCC[C@H](N)C(=O)O` [L-citrulline] (10 µM), for which the morphology score in assay [1] came to 0.035. Further, the SARS-CoV-2 infection rate in assay [2] was 112% (inactive).

On to `CC(C)C[C@H](CN)CC(=O)O` (10 µM), for which, in assay [1], the morphology score is -0.0821. In addition, the SARS-CoV-2 infection rate in assay [2] is 106% (inactive).

In turn, `CC(C)=CCC/C(C)=C/CC/C(C)=C/CSc1ccccc1C(=O)O` [salirasib] (10 µM) showed a morphology score in assay [1] of 0.161. Moreover, the SARS-CoV-2 infection rate in assay [2] is 89% (inactive).

For `COc1ccc(S(=O)(=O)Nc2nc(-c3cccc([N+](=O)[O-])c3)cs2)cc1OC` (10 µM), in assay [1], the morphology score was -0.00369. Besides, the SARS-CoV-2 infection rate in assay [2] is 107% (inactive).

Turning to `COc1cc2c(cc1OC)CN(CCc1ccc(NC(=O)c3cccc4c(=O)c5cccc(OC)c5[nH]c34)cc1)CC2` [elacridar] (10 µM), the morphology score in assay [1] was determined as 0.0355. Also, the SARS-CoV-2 infection rate in assay [2] was 102% (inactive).
